Here are results for eleven compounds from PubChem BioAssay (NCATS).

In assay [1] the target is Muscarinic acetylcholine receptor M1 (Rattus norvegicus) (UniProt P08482). The assay is described as follows: qHTS Assay for Antagonists of Acetylcholine Muscarinic M1 Receptor: Kinetic Measurement of Intracellular Calcium Response (AID 943).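 Further: Fluo-4 calcium signal as peak divided by basal fluorescence over 4 min; series mostly up to about 35 µM; nearly all actives have a fitted effect of over 75% in size.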 In outline: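 Quantitative HTS in CHO-M1 (rat receptor) cells: 10 min compound exposure ahead of 100 nM carbachol, Fluo-4 fluorescence followed 4 min, value expressed as peak-to-basal ratio.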
Muscarinic acetylcholine receptor M1 (Rattus norvegicus), sequence (P08482 whole entry, looked up): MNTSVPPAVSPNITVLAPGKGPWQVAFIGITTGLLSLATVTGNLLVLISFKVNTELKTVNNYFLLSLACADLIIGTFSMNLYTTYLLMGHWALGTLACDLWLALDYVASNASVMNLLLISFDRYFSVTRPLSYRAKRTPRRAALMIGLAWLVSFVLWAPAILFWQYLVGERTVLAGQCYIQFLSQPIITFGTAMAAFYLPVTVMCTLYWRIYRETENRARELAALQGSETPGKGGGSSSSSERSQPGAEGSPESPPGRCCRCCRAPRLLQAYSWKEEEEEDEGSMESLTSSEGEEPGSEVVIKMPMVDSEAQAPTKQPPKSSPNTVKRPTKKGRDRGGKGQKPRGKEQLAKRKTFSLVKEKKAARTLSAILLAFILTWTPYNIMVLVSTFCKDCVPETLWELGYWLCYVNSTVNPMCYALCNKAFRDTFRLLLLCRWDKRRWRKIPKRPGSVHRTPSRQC
(In general: qHTS replaces the single test concentration by a dilution series.)

For assay [2] the target is unchanged. The assay is described as follows: qHTS Assay for Antagonists of Acetylcholine Muscarinic M1 Receptor: Measurement of IP-One Response (AID 944). Further: nearly all actives have a fitted effect of over 75% in size. In outline:
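Antagonism was measured as loss of carbachol-driven (EC80) IP1 accumulation in CHO cells carrying rat M1, using a homogeneous IP-One TR-FRET kit read at 620 and 665 nm.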

In assay [3] the target is Pyruvate kinase (Leishmania mexicana) (UniProt Q27686). Kind of assay: qHTS Validation Assay for Inhibitors of Leishmania Mexicana Pyruvate Kinase (AID 945). In outline:
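Mutant LmPYK (E451W), 0.2 nM, plus 0.5 mM PEP and 0.1 mM ADP in 50 mM imidazole pH 7.2 containing 0.01% Tween 20 and 0.05% BSA. Incubated 1 h at room temperature; luminescence via PKLight, normalized to DMSO.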

Assay [4] addresses Pyruvate kinase PKM (Homo sapiens) (UniProt P14618). The assay is described as follows: qHTS Assay for Activators of Human Muscle Pyruvate Kinase (AID 954; active means well fitted curve in the direction sought with a large enough effect, not every such curve was filed as active). In outline: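 PKM2, human, >95% pure, 0.1 nM; PEP 0.5 mM (Km), ADP 0.1 mM; 50 mM imidazole pH 7.2, 50 mM KCl, 0.01% Tween 20, 0.05% BSA; 1 h RT; luciferase luminescence readout.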
Assay [5] in a line: MultiTox-Fluor Cytotoxicity Assay - LYMP1-001 - Dead Cells (AID 946). Further: potency means the concentration at half of the fitted maximal effect. In outline: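 Seed 2500 LYMP1-001 cells/well, incubate 5 hr at 37 C; add compound, 16 hr at 37 C; add MultiTox-Fluor reagent, 60 min RT; read dead-cell fluorescence Ex/Em=485/520. Normalize to DMSO and 15 uM tetraoctylammonium bromide.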
Assay [6] in a line: MultiTox-Fluor Cytotoxicity Assay - LYMP1-001 - Live Cells (AID 947). Further: potency means the concentration at half of the fitted maximal effect.
Assay [7] in a line: Cell Viability - LYMP1-002 - Assay at 16 hr (AID 948). Further: potency means the concentration at half of the fitted maximal effect. The method in brief: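 LYMP1-002 human lymphoblastoid cells, 2500/well, were treated with compounds for 16 hr at 37 C in complete medium. Viability was read as intracellular ATP by CellTiter-Glo luminescence, and AC50 was derived from a Hill fit to concentration-response data.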
Assay [8] is described as follows: MultiTox-Fluor Cytotoxicity Assay - LYMP1-002 - Live Cells (AID 955).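 Further: cells exposed to compound for 16 hours.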 Further: potency means the concentration at half of the fitted maximal effect. In outline:
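In this qHTS viability format, lymphoblastoid cells (LYMP1-002, human) received compound for 16 hr at 37 C. Fluorogenic GF-AFC cleavage by viable cells was detected at 405/510 nm after 1 h at room temperature.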

The nature of assay [9]: MultiTox-Fluor Cytotoxicity Assay - LYMP1-002 - Dead Cells (AID 960). Further: nearly all actives have a fitted effect of over 60% in size. Further: potency means the concentration at half of the fitted maximal effect. In outline: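 Concentration-dependent increases in membrane-leaked protease activity are quantified in LYMP1-002 cells after 16 hr treatment; values are normalized against DMSO and tetraoctylammonium bromide (15 uM) controls and AC50 derived by Hill modeling.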
Assay [10] is described as follows: MultiTox-Fluor Cytotoxicity Assay - LYMP1-003 - Dead Cells (AID 961). Further: nearly all actives have a fitted effect of over 70% in size. In outline: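 LYMP1-003 lymphoblastoid, 2500 cells/well, 5 hr settle then 16 hr cpd at 37 C; MultiTox-Fluor reagent 60 min RT; Ex/Em 485/520 dead-cell signal; norm. DMSO = 0%, 15 uM tetraoctylammonium bromide = 100%; Hill AC50.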
Assay [11] in a line: MultiTox-Fluor Cytotoxicity Assay - LYMP1-003 - Live Cells (AID 962).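 Further: cells exposed to compound for 16 hours at 37 °C.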 Further: potency means the concentration at half of the fitted maximal effect. In outline:
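Human lymphoblastoid line LYMP1-003 in complete culture medium, treated 16 hr with titrated compounds. Viable cells quantified via cell-permeant GF-AFC substrate fluorescence; AC50 derived by Hill fitting.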

Assay [12] can be described thus: Cell Viability - LYMP1-003 - Assay at 24 hr (AID 963). Further: potency means the concentration at half of the fitted maximal effect. The method in brief:
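The lymphoblastoid line was treated with titrated compounds for 24 hours, and viable cell number estimated from luciferase-based ATP luminescence.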

A short description of assay [13]: Cell Viability - LYMP1-003 - Assay at 40 hr (AID 964). Further: nearly all actives have a fitted effect of over 60% in size. Further: potency means the concentration at half of the fitted maximal effect. The method in brief: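 Acute toxicity is scored as a concentration-dependent loss of intracellular ATP in LYMP1-003 cells (2500/well, complete medium) after 40 hr at 37 C, measured by CellTiter-Glo luminescence; AC50 values derive from standard Hill modelling.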
Assay [14] is described as follows: Cell Viability - LYMP2-003 (AID 965).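 Further: cells exposed to compounds for 24 h before reading; nearly all actives have a fitted effect of over 50% in size.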 Further: potency means the concentration at half of the fitted maximal effect. In outline: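 Human lymphoblastoid LYMP2-003 cells, 2500/well, exposed to compounds for 24 h at 37 C in complete medium. Viability read as intracellular ATP by CellTiter-Glo luminescence; AC50 from Hill-equation fits of qHTS concentration-response data.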
Assay [15] in a line: Cell Viability - LYMP2-004 (AID 966). Further: nearly all actives have a fitted effect of over 65% in size. Further: potency means the concentration at half of the fitted maximal effect. In outline: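 Viable-cell number estimated from ATP luminescence (CellTiter-Glo) in 2500 human lymphoblastoid cells/well after 24 hr at 37 C with compound. AC50 fitted to the standard Hill equation.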
Assay [16] is described as follows: Cell Viability - LYMP2-005 (AID 967). Further: potency means the concentration at half of the fitted maximal effect. The method in brief:
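Human lymphoblastoid LYMP2-005 cells, 2,500 per well in complete medium, rested 5 h at 37C then compound-treated 24 h at 37C. Intracellular ATP read by CellTiter-Glo luminescence after 30 min at room temperature; AC50 from Hill-equation fits of concentration-response data.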

The nature of assay [17]: Cell Viability - LYMP2-009 (AID 968). Further: nearly all actives have a fitted effect of over 55% in size. Further: potency means the concentration at half of the fitted maximal effect.
A short description of assay [18]: Cell Viability - LYMP2-011 (AID 969). Further: nearly all actives have a fitted effect of over 60% in size. Further: potency means the concentration at half of the fitted maximal effect. The method in brief: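 Cells seeded at 2500 per well rest 5 hr before compound addition, then incubate 24 hr at 37 C. CellTiter-Glo reagent is added for 30 min at room temperature before luminescence detection.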
Assay [19] is described as follows: Cell Viability - LYMP2-013 (AID 970). Further: nearly all actives have a fitted effect of over 55% in size. Further: potency means the concentration at half of the fitted maximal effect. In outline: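 In complete culture medium, human lymphoblastoid cells were dosed for 24 hr at 37 C, with tetraoctylammonium bromide (6.4pM to 92 uM) as positive control. Viability reflects luciferase-based ATP signal; AC50 derived from concentration-response curves.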
Assay [20] in a line: Cell Viability - LYMP2-015 (AID 971). Further: nearly all actives have a fitted effect of over 55% in size. Further: potency means the concentration at half of the fitted maximal effect. The method in brief:
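AC50 values reflect Hill-model fits of ATP-based luminescence (CellTiter-Glo) from a human lymphoblastoid line, 2500 cells/well, treated 24 hr at 37 C.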

Records with an inconclusive call do not appear. Calls of active or inactive are those of the source. Unless noted, the call rests on the fitted dose curve; in most records, active means well fitted curve in the direction sought with a large enough effect; inconclusive means small, poorly fitted or top-dose-only effect, or another doubt; inactive means no such curve, though single readings can be large; an effect the other way counts as inactive or inconclusive.

Pyruvate kinase PKM (Homo sapiens), sequence (P14618 whole entry, looked up): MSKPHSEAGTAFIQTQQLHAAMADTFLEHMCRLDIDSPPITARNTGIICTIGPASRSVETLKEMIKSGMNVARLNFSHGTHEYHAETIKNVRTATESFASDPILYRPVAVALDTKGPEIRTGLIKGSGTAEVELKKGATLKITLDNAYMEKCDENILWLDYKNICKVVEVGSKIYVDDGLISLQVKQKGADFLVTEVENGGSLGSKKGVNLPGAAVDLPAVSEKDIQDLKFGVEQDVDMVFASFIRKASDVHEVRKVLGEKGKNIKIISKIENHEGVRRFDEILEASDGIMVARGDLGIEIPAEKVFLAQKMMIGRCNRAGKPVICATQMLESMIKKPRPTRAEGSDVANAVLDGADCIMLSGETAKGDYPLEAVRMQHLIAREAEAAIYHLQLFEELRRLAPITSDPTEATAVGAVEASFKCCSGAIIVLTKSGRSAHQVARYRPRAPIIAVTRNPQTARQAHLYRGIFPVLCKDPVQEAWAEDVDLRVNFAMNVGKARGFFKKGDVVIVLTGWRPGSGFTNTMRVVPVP
Pyruvate kinase (Leishmania mexicana), sequence (Q27686 2-499 E452W): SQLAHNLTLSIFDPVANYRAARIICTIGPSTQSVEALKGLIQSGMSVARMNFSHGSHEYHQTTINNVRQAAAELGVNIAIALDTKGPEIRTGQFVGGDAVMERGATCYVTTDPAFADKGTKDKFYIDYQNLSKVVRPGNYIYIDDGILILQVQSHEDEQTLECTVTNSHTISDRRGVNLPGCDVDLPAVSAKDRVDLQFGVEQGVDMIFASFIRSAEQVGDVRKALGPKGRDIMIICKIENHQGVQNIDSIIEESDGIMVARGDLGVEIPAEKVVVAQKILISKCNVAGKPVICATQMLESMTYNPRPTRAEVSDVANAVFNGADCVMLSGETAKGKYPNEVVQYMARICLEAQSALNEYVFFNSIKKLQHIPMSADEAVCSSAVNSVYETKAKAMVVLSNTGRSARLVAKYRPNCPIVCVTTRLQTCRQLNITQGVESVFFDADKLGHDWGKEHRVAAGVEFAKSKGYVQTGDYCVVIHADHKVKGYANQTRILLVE

As to `Cc1ccc(S(=O)(=O)N[C@@H](Cc2ccccc2)C(=O)CCl)cc1`, the result in assay [1], in [2], in [3] and in assay [4] was inactive.
Consider `Cc1nnc(NS(=O)(=O)c2ccc(N)cc2)s1`, for which the Potency result in assay [5], in assay [6], in assay [7], in assay [8], in assay [9] and in assay [11] was “inactive” in each case. The Potency result in [12], in assay [13], in assay [14], in [15], in assay [16] and in [17] was “inactive” throughout. In addition, the Potency result in assay [18], in [19] and in assay [20] was “inactive” in each case. Besides, the outcome in assay [10] was inactive.
Turning to `NC(=O)c1cccc(N)c1`, the compound was called inactive in assay [3] and in assay [4].
For the compound `N=C(N)c1ccc(OCCCCCOc2ccc(C(=N)N)cc2)cc1`, the Potency entry in [5], in assay [6], in [7], in [8], in assay [9] and in assay [11] was “inactive” in each case. For the same compound, the Potency entry in assay [12], in assay [14], in [15] and in [17] was “inactive” in each case. The result in [10] was inactive. Further, the Potency in [13] was 39.8 µM (active).
For `O=C(N[C@H](CO)[C@H](O)c1ccc([N+](=O)[O-])cc1)C(Cl)Cl`, the Potency entry in assay [5], in [6], in assay [7], in [8], in assay [9] and in assay [11] was “inactive” throughout. Also, the Potency result in assay [12], in assay [13], in assay [14], in assay [15], in assay [16] and in assay [17] was “inactive” in each case. The Potency result in [18], in assay [19] and in [20] was “inactive” in each case. Also, in assay [10], the call was inactive.
For `NC(N)=NC(N)=NCCc1ccccc1`, the Potency result in assay [5], in assay [6], in [7], in assay [8], in [9] and in assay [11] was “inactive” throughout. Also, the Potency result in [12], in assay [13], in assay [14], in assay [17], in assay [18] and in [19] was “inactive” each time. In assay [10], the result was inactive.
`Cc1ncc([N+](=O)[O-])n1CCO`: the Potency result in assay [5], in assay [6], in [7], in [8], in assay [9] and in [11] was “inactive” throughout. In addition, the Potency entry in assay [12], in [13], in assay [14], in assay [15], in assay [16] and in assay [17] was “inactive” each time. Also, the Potency entry in assay [18], in assay [19] and in assay [20] was “inactive” in each case. In assay [10], the outcome was inactive.
For `O=C(O)c1cc(=O)[nH]c(=O)[nH]1`, the Potency entry in assay [5], in assay [6], in assay [7], in assay [8], in assay [9] and in assay [11] was “inactive” throughout. Besides, the Potency result in [12], in assay [13], in [14], in [15], in assay [16] and in assay [17] was “inactive” throughout. The Potency entry in [18], in [19] and in [20] was “inactive” in each case. Moreover, the compound was called inactive in assay [10].
As for `N[C@@H](Cc1ccc(O)c(O)c1)C(=O)O`, the outcome in assay [2] and in assay [4] was inactive.
For the compound `CN(C)c1ccc(C(=C2C=CC(=[N+](C)C)C=C2)c2ccc(N(C)C)cc2)cc1`, the Potency is 12.6 µM (active) in assay [5]; 25.1 µM (active) in assay [6]; 6.31 µM (active) in [7]; 10 µM (active) in [8]; 3.98 µM (active) in [9]; 15.8 µM (active) in assay [11]. Further, the Potency was 7.94 µM (active) in assay [12]; 2.51 µM (active) in assay [13]; 3.16 µM (active) in assay [14]; 1.58 µM (active) in assay [15]; 2.51 µM (active) in assay [16]; 2.51 µM (active) in assay [17]. The Potency in [18] is 2.51 µM (active); in [19], 3.98 µM (active); in assay [20], 2.51 µM (active).
Take `Cc1ccnc2c1NC(=O)c1cccnc1N2C1CC1`: the Potency entry in assay [5], in assay [6], in assay [7], in assay [8], in [9] and in assay [11] was “inactive” throughout. Moreover, the Potency entry in [12], in assay [13], in assay [14], in assay [15], in assay [16] and in assay [17] was “inactive” throughout. Also, the Potency result in assay [18], in assay [19] and in assay [20] was “inactive” each time. In assay [10], the outcome was inactive.
